From PubChem BioAssay (Tox21)
Inconclusive results are not listed. Active and inactive are the calls of the source. Unless noted, the call rests on the fitted dose curve; in most records, active means well fitted curve in the direction sought with a large enough effect in the repeat runs; inconclusive means weak or mixed curves; inactive means no such curve, though single readings can be large; an effect the other way counts as inactive or inconclusive.

What was measured:
[1] = qHTS assay to identify small molecule agonists of the peroxisome proliferator-activated receptor delta (PPARd) signaling pathway - cell viability counter screen (AID 743211); further: nearly all actives have a fitted effect of over 55% in size
How it was run: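 Following 5 h plating at 37 C and 5% CO2, PPARd UAS-bla HEK293H cells took up test compounds for 17 h. Viability was quantified by luminescence 30 min after CellTiter-Glo addition at room temperature.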

[2] = qHTS assay to identify small molecule antagonists of the peroxisome proliferator-activated receptor delta (PPARd) signaling pathway - cell viability counter screen (AID 743213); further: nearly all actives have a fitted effect of over 50% in size
How it was run: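 PPARd-bla HEK293H cells (3000/well) got compound plus 300 nM L165041 agonist for 17 h at 37 C. Viability in the same wells came from CellTiter-Glo luminescence after 30 min at room temperature.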

[3] = target: Bile acid receptor (Homo sapiens) (UniProt Q96RI1); assay: qHTS assay to identify small molecule antagonists of the farnesoid-X-receptor (FXR) signaling pathway (AID 743217; active means well fitted inhibition curve with a large enough effect in the signal ratio in the repeat runs, not every such curve was filed as active; the % refers to the signal ratio)
Sequence of Bile acid receptor (Homo sapiens) (Q96RI1 whole entry, looked up): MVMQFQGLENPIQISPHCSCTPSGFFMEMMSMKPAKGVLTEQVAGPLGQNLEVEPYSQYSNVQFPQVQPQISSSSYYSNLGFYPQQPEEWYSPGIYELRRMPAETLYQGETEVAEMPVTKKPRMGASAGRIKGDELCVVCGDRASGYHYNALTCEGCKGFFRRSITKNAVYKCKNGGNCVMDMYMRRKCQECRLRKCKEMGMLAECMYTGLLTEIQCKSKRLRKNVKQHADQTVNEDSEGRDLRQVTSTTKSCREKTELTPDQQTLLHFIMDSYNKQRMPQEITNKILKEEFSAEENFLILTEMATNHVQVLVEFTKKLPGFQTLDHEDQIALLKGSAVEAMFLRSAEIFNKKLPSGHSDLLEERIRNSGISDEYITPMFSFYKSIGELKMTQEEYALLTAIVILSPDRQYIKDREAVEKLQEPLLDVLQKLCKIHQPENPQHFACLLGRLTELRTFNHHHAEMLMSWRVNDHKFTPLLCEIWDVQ
How it was run: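 Beta-lactamase reporter under UAS control in HEK 293T cells; compound exposure 16 h at 37 °C in the presence of chenodeoxycholic acid (50 uM final); signal from B/G FRET substrate after 2 h at room temperature.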

[4] = qHTS assay to identify small molecule agonists of the farnesoid-X-receptor (FXR) signaling pathway - cell viability counter screen (AID 743218); further: nearly all actives have a fitted effect of over 45% in size
How it was run: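 In GeneBLAzer FXR-UAS-bla HEK 293T cells, compounds act for 16 h at 37 C. Cell viability is then scored in the reporter wells by CellTiter-Glo, 30 min at RT, luminescence.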

[5] = target: Bile acid receptor (Homo sapiens) (UniProt Q96RI1); assay: qHTS assay to identify small molecule agonists of the farnesoid-X-receptor (FXR) signaling pathway (AID 743220; active means well fitted activation curve with a large enough effect in the signal ratio in the repeat runs, not every such curve was filed as active; the % refers to the signal ratio)
How it was run: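 Beta-lactamase reporter under UAS control in GeneBLAzer FXR HEK 293T cells (5000/well) measured with LiveBLAzer FRET substrate after 2 h at room temperature. Compound exposure lasted 16 h at 37C.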

[6] = qHTS assay to identify small molecule antagonists of the farnesoid-X-receptor (FXR) signaling pathway - cell viability counter screen (AID 743221; active means well fitted cell-killing curve with a large enough effect in the repeat runs, not every such curve was filed as active; further: nearly all actives have a fitted effect of over 50% in size)
How it was run: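 Compound effects on cell number were measured as CellTiter-Glo luminescence in HEK 293T cells expressing FXR-UAS-bla, after 16 h at 37 C with 50 uM CDCA (final).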

[7] = target: Vitamin D3 receptor (Homo sapiens) (UniProt P11473); assay: qHTS assay to identify small molecule agonists of the vitamin D receptor (VDR) signaling pathway (AID 743222; calls by dose curve)
Sequence of Vitamin D3 receptor (Homo sapiens) (P11473 whole entry, looked up): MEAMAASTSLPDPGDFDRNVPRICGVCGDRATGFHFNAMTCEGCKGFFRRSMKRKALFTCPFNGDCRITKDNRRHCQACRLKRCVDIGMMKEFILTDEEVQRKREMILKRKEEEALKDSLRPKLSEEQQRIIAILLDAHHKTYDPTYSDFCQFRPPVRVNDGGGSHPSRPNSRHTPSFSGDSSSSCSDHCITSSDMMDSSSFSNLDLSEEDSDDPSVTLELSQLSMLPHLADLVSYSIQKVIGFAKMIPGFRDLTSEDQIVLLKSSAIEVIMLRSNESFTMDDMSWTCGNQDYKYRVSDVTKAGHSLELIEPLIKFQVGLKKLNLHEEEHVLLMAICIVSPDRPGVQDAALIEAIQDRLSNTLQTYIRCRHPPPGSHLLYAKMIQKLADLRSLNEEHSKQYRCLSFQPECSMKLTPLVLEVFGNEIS
How it was run: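 Agonist activity measured in VDR-bla reporter cells. Exposure 16 h, 37C, 5% CO2; detection by B/G FRET substrate, 2 h RT.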

[8] = target: Vitamin D3 receptor (Homo sapiens) (UniProt P11473); assay: qHTS assay to identify small molecule antagonists of the vitamin D receptor (VDR) signaling pathway (AID 743223; active means well fitted inhibition curve with a large enough effect in the signal ratio in the repeat runs, not every such curve was filed as active; the % refers to the signal ratio)
How it was run: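 Beta-lactamase activity in VDR-bla cells is measured by FRET substrate fluorescence (2 h, room temperature) after cells spend 16 h at 37C with test compound and 3 nM final 1alpha,25-dihydroxyvitamin D3.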

[9] = qHTS assay to identify small molecule agonists of the vitamin D receptor (VDR) signaling pathway - cell viability counter screen (AID 743224); further: series mostly up to about 63 µM; nearly all actives have a fitted effect of over 50% in size
How it was run: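 VDR-bla cell line, quantitative HTS format; 16 h compound incubation (37C, 5% CO2); ATP-based CellTiter-Glo luminescence measured in the reporter assay wells.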

[10] = qHTS assay to identify small molecule antagonists of the vitamin D receptor (VDR) signaling pathway - cell viability counter screen (AID 743225); further: nearly all actives have a fitted effect of over 50% in size
How it was run: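 In this counter screen, VDR-bla HEK 293T cells receive test compound plus 3 nM final calcitriol for 16 h at 37C. Room-temperature steps of 2 h with the beta-lactamase substrate, then 30 min with CellTiter-Glo, precede the luminescence read.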

[11] = qHTS assay to identify small molecule agonists of the NFkB signaling pathway - cell viability counter screen (AID 1159515; calls by dose curve; further: series mostly up to about 61 µM; nearly all actives have a fitted effect of over 55% in size)
How it was run: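 Viability in NFkB-bla ME-180 cells was measured by CellTiter-Glo luminescence, 30 min room temperature, in wells already treated 5 hr with compounds and read for reporter FRET.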

[12] = qHTS assay to identify small molecule agonists of the endoplasmic reticulum stress response signaling pathway (AID 1159516; active means well fitted activation curve with a large enough effect in the signal ratio in the repeat runs, not every such curve was filed as active; the % refers to the signal ratio)
How it was run: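 ER stress element reporter (bla) in HeLa. 1,500 cells/well, overnight attachment; 5 hr compound; 2 hr RT substrate; dual-emission fluorescence.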

[13] = qHTS assay to identify small molecule agonists of the endoplasmic reticulum stress response signaling pathway - cell viability counter screen (AID 1159517; calls by dose curve)
How it was run: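 Counter-screen wells were identical to the reporter wells. Cells were plated at 1,500 per well and dosed for 5 hr, then read for luminescence 30 min after CellTiter-Glo addition.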

[14] = qHTS assay to identify small molecule antagonists of the retinoid-related orphan receptor gamma (ROR-gamma) signaling pathway - cell viability counter screen (AID 1159520); further: nearly all actives have a fitted effect of over 50% in size
How it was run: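 Tet-on ROR gamma CHO cells were given compounds for 2 hr, then doxycycline hyclate at 1 uM final, and incubated 16 hr at 37 C. Viability was measured as ATP content by CellTiter-Glo luminescence.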

[15] = target: Nuclear receptor ROR-gamma (Homo sapiens) (UniProt P51449); assay: qHTS assay to identify small molecule antagonists of the retinoid-related orphan receptor gamma (ROR-gamma) signaling pathway (AID 1159521)
How it was run: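 Screening format: cell-based luciferase reporter in CHO cells with doxycycline-inducible RORγ. Compound pre-exposure lasts 2 h, doxycycline is 1 uM final, induction runs 16 h at 37 C, and ONE-Glo luminescence is read.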

[16] = qHTS assay to identify small molecule agonists of the AP-1 signaling pathway - cell viability counter screen (AID 1159525; calls by dose curve; further: nearly all actives have a fitted effect of over 55% in size)
How it was run: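 AP-1-bla ME-180 cells in Opti-MEM with 0.5% dialyzed FBS, compound exposure 5 h at 37 C in 15-point titration. Viability read in the same wells as ATP content by CellTiter-Glo luminescence, normalised to tetra-n-octylammonium bromide and DMSO controls.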

[17] = qHTS assay to identify small molecule agonists of the AP-1 signaling pathway (AID 1159526; calls by dose curve)
[18] = target: Peroxisome proliferator-activated receptor delta (Homo sapiens) (UniProt Q03181); assay: qHTS assay to identify small molecule agonists of the peroxisome proliferator-activated receptor delta (PPARd) signaling pathway (AID 743212; calls by dose curve)
Sequence of Peroxisome proliferator-activated receptor delta (Homo sapiens) (Q03181 whole entry, looked up): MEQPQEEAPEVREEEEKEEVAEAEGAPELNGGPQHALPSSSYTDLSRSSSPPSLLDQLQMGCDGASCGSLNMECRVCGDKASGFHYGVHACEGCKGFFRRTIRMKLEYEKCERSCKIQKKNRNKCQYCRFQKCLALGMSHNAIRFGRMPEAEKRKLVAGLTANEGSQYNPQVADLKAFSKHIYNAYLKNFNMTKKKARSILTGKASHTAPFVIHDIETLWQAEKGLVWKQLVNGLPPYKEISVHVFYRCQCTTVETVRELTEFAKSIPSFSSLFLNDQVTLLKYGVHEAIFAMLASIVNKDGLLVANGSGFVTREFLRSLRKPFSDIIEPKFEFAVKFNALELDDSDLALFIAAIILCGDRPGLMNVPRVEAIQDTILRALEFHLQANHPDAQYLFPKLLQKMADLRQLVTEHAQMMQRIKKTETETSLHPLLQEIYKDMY
How it was run: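 Quantitative high-throughput agonist screen in a HEK293H beta-lactamase reporter line under UAS control. Compounds in DMSO, at 37 C. Fluorescence read after 2 h with FRET substrate at room temperature.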

[19] = target: Peroxisome proliferator-activated receptor delta (Homo sapiens) (UniProt Q03181); assay: qHTS assay to identify small molecule antagonists of the peroxisome proliferator-activated receptor delta (PPARd) signaling pathway (AID 743215; active means well fitted inhibition curve with a large enough effect in the signal ratio in the repeat runs, not every such curve was filed as active; the % refers to the signal ratio;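 further: cells stimulated with agonist L165041 at 300 nM final during compound exposure; series mostly up to about 62 µM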)
How it was run: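 Antagonist-mode beta-lactamase reporter screen: HEK293H cells with UAS-bla under PPARd control, stimulated by 300 nM L165041 (final) alongside test compound for 17 h at 37 C, then FRET fluorescence after 2 h substrate incubation.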

Measured: Potency

CN1C(=O)CN=C(c2ccccc2)c2cc(Cl)ccc21
not listed: [18] | [19]
inactive: all other assays above

O=c1[nH]c2ccccc2c(=O)o1
not listed: [14]
inactive: all other assays above

CC(C)N1C(=O)c2ccccc2NS1(=O)=O
not listed: [3] | [5] | [8] | [12] | [14]
inactive: all other assays above

Clc1ccc(Cl)cc1
not listed: [3] | [5] | [14]
inactive: all other assays above

CCC[CH2][Sn]([Cl])([Cl])[Cl]
not listed: [7] | [8] | [12]
inactive: all other assays above

COC(=O)c1ccccc1N
not listed: [3] | [5] | [12]
inactive: all other assays above

Cc1ccc(N)cc1Cl
not listed: [3] | [5] | [16] | [18] | [19]
inactive: all other assays above

[O-][Cl+2]([O-])O
not listed: [14] | [15] | [18] | [19]
inactive: all other assays above

O=c1[nH]c(=O)[nH]c(=O)[nH]1
not listed: [3] | [5] | [12]
inactive: all other assays above

CC(C)OC(=O)Nc1cccc(Cl)c1
not listed: [12] | [14] | [17]
inactive: all other assays above
